Bioassay records (PubChem)
Rows were chosen to be rich in hits. Some 6.6% of all compounds tested hit in one or more screens of this group.
Anthrax LF prot – inhibitors of Bacillus anthracis lethal factor protease; inhibition, % at 10 µM; multiplex microsphere protease cleavage assay, LF; P15917; AID 588501; 360,000 tested, 0.12% active; also: plate controls were buffer without enzyme for full effect and enzyme alone for no effect
Mtb FBA inh – inhibits M. tuberculosis FBA enzyme; P9WQA3; purified M. tuberculosis FBA, fluorescence read-out; inhibition, % at 1 µM; 360,000 tested, 2.3% active; AID 588726; in the data active = inhibition above about 27%;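 also: 0% = vehicle and 100% = reference inhibitor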
Autofluor counter – flagged as autofluorescent in microsphere protease counterscreen; compound autofluorescence counterscreen, microsphere flow cytometry; hits give high values; fluorescence intensity (concentration not given with the values); 360,000 tested, 3.1% active; AID 624483; in the data active = fluorescence intensity above about 16000; inconclusive = no clear call, values can overlap the other calls
GDH-TPI counter – GDH-TPI coupled enzyme inhibition counter-screen | 360,000 tested, 1.2% active | GDH-TPI coupled enzyme counterscreen, NADH absorbance | inhibition, % at 4.8 µM; in the data active = inhibition above about 30%;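 also: 0% = DMSO wells and 100% = wells lacking the enzyme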
BoNT F protease – blocks Botulinum neurotoxin F light chain protease; Multiplex microsphere protease cleavage assay, flow cytometry; inhibition, % at 10 µM; AID 588497; 360,000 tested, 0.22% active; in the data active = inhibition above about 35%, passing the limit was not always enough; inconclusive = no clear call, values can overlap the other calls; also: plate controls were buffer without enzyme for full effect and enzyme alone for no effect
BoNT-A LC inh2 – inhibitors of Botulinum neurotoxin A light chain protease; multiplex microsphere protease substrate cleavage, flow cytometry; inhibition, % at 10 µM; 360,000 tested, 0.17% active; AID 588499; also: plate controls were buffer without enzyme for full effect and enzyme alone for no effect
* = called active by the depositor; u = inconclusive; x = not tested or not shown; + = active, no number. Rule as the data show it, unless noted: active = inhibition above about 30%; inconclusive = no clear call, values can overlap the other calls; inactive = below that.

SMILES | Anthrax LF prot | Mtb FBA inh | Autofluor counter | GDH-TPI counter | BoNT F protease | BoNT-A LC inh2
O=C(NCCc1ccc(F)cc1)C(=O)NCC1CCCN1S(=O)(=O)c1cccs1 (stereo unspecified) | 0 | 1 | u | 19 | 14 | 6
CC(=O)Nc1nonc1-c1nc2ccccc2n1Cc1nnc(C)o1 | 1 | 19 | 22950* | 8 | -1 | 1
COc1ccc(/C=C2\SC(=S)N(CCC(=O)Nc3ccccc3C(=O)O)C2=O)cc1 | 6 | 0 | 3266 | 10 | -8 | 0
CC1=Nc2ccccc2/C1=C/c1c(O)[nH]c(=O)[nH]c1=O | 18 | -2 | 3336 | 3 | u | 18
CN(C)N=Nc1ccc(S(=O)(=O)N2CCSC2C(=O)O)cc1 (stereo unspecified) | -3 | -1 | 25952* | 24 | -10 | u
COC(=O)CNC(=O)CNC(=O)c1nn(-c2ccc(OC)c(Cl)c2)c(=O)c2ccccc12 | -1 | -1 | 3532 | 3 | -24 | -1
O=C1CC(C(=O)N(c2ccc(F)cc2)C(C(=O)NC2CCCC2)c2ccccn2)CS1 (stereo unspecified) | -1 | -2 | 22756* | 10 | 0 | 1
COc1ccc(-c2cc(=O)c3c(O)cc(OC4OC(COC5OC(C)C(O)C(O)C5O)C(O)C(O)C4O)cc3o2)cc1O (stereo unspecified) | 7 | 3 | 5823 | 42* | -4 | -1
CCN(CC)C(=O)CSc1nnc(-c2ccccc2)n1N | -3 | 1 | 21307* | -2 | -4 | -1
CCOc1cc(/C=C(/C#N)c2ccc(F)cc2)ccc1OCc1ccc(C(=O)O)o1 | -5 | 3 | 3976 | 34* | -29 | -1
Cc1ccc(CN2CCC(C)(Oc3cccc(Cl)c3)C2)cc1 (stereo unspecified) | -7 | -2 | 4165 | 4 | -9 | -1
COc1ccc(-c2nc3ccccc3nc2-c2ccc(OC)c(OC)c2)cc1OC | -3 | -4 | 3922 | -8 | u | 9
CN1CCN(CC#CCn2c3ccccc3c3ccccc32)CC1 | -1 | 1 | 11641 | -4 | -11 | -1
Cc1cccc(OCc2nc(-c3nonc3N)no2)c1C | -1 | 3 | 22795* | 13 | -3 | u
CC(C)NC(=S)N/N=C/c1sc(N2CCCCC2)nc1-c1cccs1 | 8 | 1 | 4007 | 11 | -13 | 33*
COc1ccccc1N1CCN(C(=O)Cc2cccs2)CC1 | -1 | -1 | 22449* | 8 | -1 | u
CCOc1cc(C2c3c(n[nH]c3C)C(=O)N2c2ccc(Br)cc2)ccc1O (stereo unspecified) | -7 | 7 | 3428 | 1 | 51* | 0
O=c1c2c(nc3cc(-c4ccc(F)cc4)[nH]n13)CCCC2 | -1 | 22 | 2585 | 0 | 8 | 0
O=c1cc(/N=C/c2coc3c(ccc4ccccc43)c2=O)[nH]c(=S)[nH]1 | 0 | -1 | 2478 | 30 | -6 | 0
CCOC(=O)C1(C)CCN1C(=O)c1ccco1 (stereo unspecified) | -4 | 0 | 3494 | 5 | -2 | 0
O=C1C(Cc2ccc(O)cc2)NC(=S)N1c1ccccc1 (stereo unspecified) | -1 | 0 | 23822* | 7 | -2 | -3
O=C(CN1CCOCC1)NCC12CC3CC(CC(C3)C1)C2 | -6 | 0 | 3682 | 8 | -7 | -1
O=C(Nc1cc(C(F)(F)F)ccc1N1CCCC1)C1CCCO1 (stereo unspecified) | 2 | 2 | 5941 | 2 | -4 | 1
Cc1ccc(S(=O)(=O)Nc2ccc3nc(N)sc3c2)cc1 | -3 | -2 | 19122* | -12 | 5 | u
Cc1cccc2nc(CSc3nc4cc([N+](=O)[O-])ccc4s3)cn12 | 2 | -2 | 2516 | 9 | 2 | 0
SMILES | Anthrax LF prot | Mtb FBA inh | Autofluor counter | GDH-TPI counter | BoNT F protease | BoNT-A LC inh2
CC1CCCCN1C(=O)/C(=C\c1ccccc1)c1ccccc1 (stereo unspecified) | 0 | -3 | 21700* | -4 | 5 | 5
CCC(C)[C@H]1CN=C(N)N1CCc1cc(C(F)(F)F)cc(C(F)(F)F)c1 (stereo partly specified) | -2 | 2 | 3875 | 11 | -8 | 0
COc1ccc(OC)c(S(=O)(=O)NCc2cccnc2)c1 | -2 | 0 | 2290 | 4 | 0 | 0
CCOC(=O)C1=CCN(S(=O)(=O)c2ccc(C)cc2)C1c1cccc2ccccc12 (stereo unspecified) | -6 | 5 | 5669 | x | 2 | 0
CN(C)CCCNS(=O)(=O)c1cc(Cl)ccc1Cl | 0 | -1 | 20853* | 0 | -3 | u
COc1ccc(-c2oc(NC(=O)CCl)c(C#N)c2-c2ccc(OC)cc2)cc1 | -3 | 3 | 2249 | 13 | 3 | 0
CC(C)CCOP(=O)(c1ccc(N(C)C)cc1)C(O)c1ccccn1 (stereo unspecified) | 3 | -2 | 16641* | 10 | 0 | 1
c1nc(N2CCCC2)c2[nH]cnc2n1 | -1 | 0 | 23416* | 8 | 0 | u
Cc1cc(C(=O)NNc2ccc(F)cc2)no1 | x | -2 | x | 6 | x | x
COc1ccc(N2CCN(C(=O)CSc3nnc4c(C)cc5ccc(C)c(C)c5n34)CC2)cc1 | -2 | 3 | 21530* | -9 | -6 | -6
Cc1ccc(CN(CC(=O)NC2CCCC2)C(=O)c2csnn2)cc1 | 10 | 2 | 2858 | 6 | -11 | -2
CCC(=O)Nc1ccc(S(=O)(=O)NCCc2ccccc2)cc1 | x | 0 | x | 1 | x | x
CCOc1ccc(/C(O)=C2\C(=O)C(=O)N(CCOCCO)C2c2ccccc2OC)cc1 (stereo unspecified) | -1 | -3 | 23386* | 22 | -2 | u
CC(=O)N1CCN(c2ccc(N=Cc3c(O)n(Cc4ccccc4)c(=O)[nH]c3=O)cc2)CC1 | 2 | -4 | 3094 | 33* | 3 | 0
CCOC(=O)c1ccc(-n2c(N)c(C(=O)NCc3ccco3)sc2=S)cc1 | -1 | -4 | 23235* | 15 | 0 | 2
COc1ccc(/C=C2/SC(=S)NC2=O)cc1OCc1ccccc1 | 9 | -1 | 3780 | 19 | -5 | -1
COc1ccc(CCNc2oc(Cc3ccccc3)nc2C#N)cc1OC | 0 | -1 | 3040 | -17 | -1 | 0
Cc1c(CC(=O)NC(C)C)c(=O)oc2cc3c(cc12)CCC(C)(C)O3 | -22 | + | 3763 | 22 | -4 | -3
O=C(COc1ccc(N2CC(C(=O)O)CC2=O)cc1)Nc1cccc(C(F)(F)F)c1 (stereo unspecified) | 1 | 0 | 23245* | 7 | -1 | u
CCOc1ccc(-n2c(=O)cc(N3CCN(c4ccccc4)CC3)[nH]c2=O)cc1 | -4 | -1 | 21972* | 1 | 1 | 1
CC(C)(C)c1cc(NCCCn2ccnc2)n2ncc(-c3ccccc3)c2n1 | x | 15 | x | 9 | x | x
Cc1cc(C)nc(N/N=C/c2ccc(N3CCOCC3)cc2)n1 | -2 | 0 | 3514 | 35* | -1 | -1
CCOC(=O)c1oc2ccccc2c1CN1CCOCC1 | -20 | -4 | 21460* | -5 | 2 | 2
Cc1c(CC(=O)N[C@@H](C)C(=O)O)c(=O)oc2cc3c(cc12)CCC(C)(C)O3 | -8 | + | 3001 | 26 | 5 | 0
